Results from PubChem BioAssay (NCI).
Compounds without any hit were thinned out: in the full panel of roughly 79,000, 15% have a hit. The source made the active and inactive calls. No stated cut-off is given here; in the data, active means growth inhibition above about 70%; inactive means the rest.

Legend:
[1] = NCI Yeast Anticancer Drug Screen. Data for the rad52 strain (AID 147);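 further: 0% = growth of vehicle-treated control cultures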; conditions: S. cerevisiae rad52 mutant growth inhibition, active compounds read high
Procedure, shortened: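 Yeast strain carrying a DNA damage repair alteration was exposed to test compounds. Growth inhibition was measured relative to vehicle-treated controls.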

[2] = NCI Yeast Anticancer Drug Screen. Data for the wt1 strain (AID 149);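 further: 0% = growth of vehicle-treated wt1 cultures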; conditions: S. cerevisiae wt1 strain (SPY 50644) growth inhibition, active compounds read high
Procedure, shortened: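 Readout: yeast growth inhibition, normalised to vehicle controls, in the wt1 strain exposed to test compounds.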

[3] = NCI Yeast Anticancer Drug Screen. Data for the rad50EPP+ strain (AID 151);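 further: 0% = growth of vehicle-treated control cultures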; conditions: S. cerevisiae rad50 mutant strain, active compounds read high
Procedure, shortened: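 Yeast strain carrying rad50 alteration (rad50EPP+) exposed to compounds; growth inhibition measured relative to vehicle-treated controls.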

[4] = NCI Yeast Anticancer Drug Screen. Data for the rad50 strain (AID 155);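 further: 0% = growth of vehicle-only cultures of the same strain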; conditions: S. cerevisiae rad50 strain growth inhibition, active compounds read high
Procedure, shortened: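 Compounds were tested on a yeast strain with an engineered DNA damage repair alteration; the reported value is growth inhibition normalised to vehicle treatment.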

[5] = NCI Yeast Anticancer Drug Screen. Data for the mec2-1 strain (AID 157); conditions: S. cerevisiae mec2-1 strain, active compounds read high
Procedure, shortened: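 mec2-1 yeast strain, carrying an alteration in DNA damage repair or cell cycle control, was exposed to compounds; growth inhibition was measured relative to vehicle-treated controls.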

[6] = NCI Yeast Anticancer Drug Screen. Data for the rad14 strain (AID 159);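 further: 0% = growth of vehicle-treated control cultures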; conditions: S. cerevisiae rad14 strain growth inhibition, active compounds read high
Procedure, shortened: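 Compound-treated yeast with a defined DNA-repair lesion; growth inhibition normalised to vehicle-treated cultures.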

[7] = NCI Yeast Anticancer Drug Screen. Data for the sgs1 mgt1 strain (AID 161);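 further: 0% = growth of cultures given vehicle only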; conditions: S. cerevisiae sgs1 mgt1 strain, active compounds read high
Procedure, shortened: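 This yeast growth screen uses a strain with defined DNA-repair lesions; compound-treated growth is compared with vehicle-treated growth.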

[8] = NCI Yeast Anticancer Drug Screen. Data for the CLN2oe strain (AID 163);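 further: 0% = growth of vehicle-only control cultures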; conditions: S. cerevisiae CLN2oe strain, active compounds read high
Procedure, shortened: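 Yeast cells carrying a defined cell-cycle control alteration were exposed to test compounds. Growth inhibition was scored against vehicle-treated control cultures.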

[9] = NCI Yeast Anticancer Drug Screen. Data for the cln2 rad14 strain (AID 165);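 further: 0% = growth equal to vehicle treated cultures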; conditions: S. cerevisiae cln2 rad14 strain, active compounds read high
Procedure, shortened: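 Yeast carrying cln2 and rad14 alterations (cell cycle control and DNA damage repair) were exposed to compounds. Growth inhibition was measured against vehicle-treated controls.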

[10] = NCI Yeast Anticancer Drug Screen. Data for the bub3 strain (AID 167); conditions: S. cerevisiae bub3 mutant strain, active compounds read high
Procedure, shortened: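 Growth of a checkpoint-deficient yeast mutant is measured after compound exposure. Values represent inhibition relative to vehicle.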

[11] = NCI Yeast Anticancer Drug Screen. Data for the wt2 strain (AID 169);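 further: 0% = growth of vehicle-treated yeast cultures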; conditions: S. cerevisiae wt2 strain growth inhibition, active compounds read high
Procedure, shortened: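 Yeast cells were exposed to test compounds, and growth inhibition was measured relative to vehicle-treated controls.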

[12] = NCI Yeast Anticancer Drug Screen. Data for the mlh1 strain (AID 171);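 further: 0% = growth of vehicle-treated control cultures of the same strain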; conditions: S. cerevisiae mlh1 strain growth inhibition, active compounds read high
Procedure, shortened: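 Yeast carrying a defined genetic alteration in DNA damage repair or cell cycle control were exposed to test compounds. Growth inhibition was measured relative to vehicle-treated controls.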

[13] = NCI Yeast Anticancer Drug Screen. Data for the sgs1 strain (AID 173);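 further: 0% = growth of vehicle-only control cultures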; conditions: S. cerevisiae sgs1 mutant, active compounds read high
Procedure, shortened: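 Yeast mutant strains carrying defined defects in DNA damage repair or cell cycle control were exposed to test compounds. Growth inhibition was scored against vehicle-treated controls.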

[14] = NCI Yeast Anticancer Drug Screen. Data for the mlh1 rad18 strain (AID 175); conditions: S. cerevisiae mlh1 rad18 strain growth inhibition, active compounds read high
Procedure, shortened: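 Growth inhibition of the yeast strain was measured after compound exposure and expressed relative to vehicle-treated controls. The strain carries defined defects in DNA damage repair.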

[15] = NCI Yeast Anticancer Drug Screen. Data for the rad18 strain (AID 177); conditions: S. cerevisiae rad18 mutant growth inhibition, active compounds read high
Procedure, shortened: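 Yeast carrying a defined DNA damage repair alteration were exposed to compounds. Growth inhibition was expressed relative to vehicle-treated controls.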

[16] = at 5.0 µM (retest, dose inferred, filed as 0.5)
[17] = at 50.0 µM (retest, dose inferred, filed as 5.0)

Measured: growth inhibition

CC(C)(C)c1ccc(O)c(C(c2ccc([N+](=O)[O-])cc2)c2cc(C(C)(C)C)ccc2O)c1
inactive: [1]; at 1.2 µM 29% | [1]; at 3.7 µM 24% | [1]; at 11.0 µM 57% | [2]; at 1.2 µM -2% | [2]; at 3.7 µM -4% | [2]; at 11.0 µM 42% | [3]; at 1.2 µM 7% | [3]; at 3.7 µM -8% | [3]; at 11.0 µM -24% | [3]; at 33.0 µM -14% | [3]; at 100.0 µM -10% | [4]; at 1.2 µM 19% | [4]; at 3.7 µM 14% | [4]; [16] 21% | [4]; at 11.0 µM 61% | [5]; at 1.2 µM -1% | [5]; at 3.7 µM 14% | [5]; [16] 7% | [5]; at 11.0 µM 57% | [6]; at 1.2 µM -9% | [6]; at 3.7 µM -24% | [6]; at 11.0 µM 14% | [7]; [16] 29% | [7]; at 50.0 µM 29.1% | [8]; at 1.2 µM 2% | [8]; at 3.7 µM 19% | [8]; at 11.0 µM 38% | [9]; [16] 43% | [10]; at 1.2 µM 9% | [10]; at 3.7 µM 16% | [10]; [16] 33% | [10]; at 11.0 µM 53% | [11]; at 1.2 µM -16% | [11]; at 3.7 µM -19% | [11]; at 11.0 µM 46% | [12]; at 1.2 µM 12% | [12]; at 3.7 µM 6% | [12]; at 11.0 µM 29% | [13]; at 1.2 µM 22% | [13]; at 3.7 µM 13% | [13]; at 11.0 µM 40% | [14]; [16] 36% | [15]; at 1.2 µM 21% | [15]; at 3.7 µM 41% | [15]; at 11.0 µM 57%
active: [1]; at 33.0 µM 79% | [1]; at 100.0 µM 84% | [2]; at 33.0 µM 81% | [2]; at 100.0 µM 90% | [4]; at 33.0 µM 85% | [4]; [17] 88% | [4]; at 50.0 µM 84.3% | [4]; at 100.0 µM 92% | [5]; at 33.0 µM 85% | [5]; [17] 94% | [5]; at 50.0 µM 89% | [5]; at 100.0 µM 92% | [6]; at 33.0 µM 71% | [6]; at 100.0 µM 90% | [7]; [17] 93% | [8]; at 33.0 µM 80% | [8]; at 100.0 µM 91% | [9]; [17] 93% | [9]; at 50.0 µM 82.8% | [10]; at 33.0 µM 88% | [10]; [17] 94% | [10]; at 50.0 µM 84.2% | [10]; at 100.0 µM 92% | [11]; at 33.0 µM 81% | [11]; at 100.0 µM 83% | [12]; at 33.0 µM 90% | [12]; at 100.0 µM 93% | [13]; at 33.0 µM 82% | [13]; at 100.0 µM 93% | [14]; [17] 93% | [14]; at 50.0 µM 80.2% | [15]; at 33.0 µM 70% | [15]; at 100.0 µM 88%

Cc1ccc(N=Nc2ccc(O)c(C)c2)cc1
active: [1]; at 11.0 µM 88% | [1]; at 33.0 µM 98% | [1]; at 100.0 µM 87% | [2]; at 11.0 µM 92% | [2]; at 33.0 µM 98% | [2]; at 100.0 µM 85% | [3]; at 33.0 µM 96% | [3]; at 100.0 µM 82% | [4]; at 11.0 µM 95% | [4]; at 33.0 µM 98% | [4]; at 50.0 µM 91.2% | [4]; at 100.0 µM 94% | [5]; at 11.0 µM 80% | [5]; at 33.0 µM 97% | [5]; at 50.0 µM 92.5% | [5]; at 100.0 µM 79% | [6]; at 33.0 µM 96% | [6]; at 100.0 µM 89% | [7]; [17] 91% | [7]; at 50.0 µM 92.5% | [8]; at 11.0 µM 97% | [8]; at 33.0 µM 97% | [8]; at 100.0 µM 78% | [9]; [17] 94% | [9]; at 50.0 µM 92.2% | [10]; at 11.0 µM 95% | [10]; at 33.0 µM 97% | [10]; [17] 95% | [10]; at 50.0 µM 91.3% | [10]; at 100.0 µM 84% | [11]; at 11.0 µM 91% | [11]; at 33.0 µM 98% | [11]; at 100.0 µM 79% | [12]; at 11.0 µM 91% | [12]; at 33.0 µM 97% | [12]; at 100.0 µM 80% | [13]; at 11.0 µM 90% | [13]; at 33.0 µM 98% | [13]; at 100.0 µM 85% | [14]; at 50.0 µM 91.9% | [15]; at 11.0 µM 89% | [15]; at 33.0 µM 98% | [15]; at 100.0 µM 91%
inactive: [1]; at 1.2 µM 6% | [1]; at 3.7 µM 10% | [2]; at 1.2 µM 5% | [2]; at 3.7 µM -2% | [3]; at 1.2 µM 20% | [3]; at 3.7 µM 39% | [3]; at 11.0 µM 53% | [4]; at 1.2 µM 9% | [4]; at 3.7 µM 18% | [4]; [16] 38% | [4]; [17] 56% | [5]; at 1.2 µM 10% | [5]; at 3.7 µM 11% | [5]; [16] 52% | [5]; [17] 66% | [6]; at 1.2 µM 4% | [6]; at 3.7 µM -7% | [6]; at 11.0 µM 68% | [7]; [16] -16% | [8]; at 1.2 µM -2% | [8]; at 3.7 µM -18% | [9]; [16] 32% | [10]; at 1.2 µM -6% | [10]; at 3.7 µM -7% | [10]; [16] 2% | [11]; at 1.2 µM 5% | [11]; at 3.7 µM 14% | [12]; at 1.2 µM 19% | [12]; at 3.7 µM 10% | [13]; at 1.2 µM 28% | [13]; at 3.7 µM 26% | [14]; [16] 37% | [14]; [17] 51% | [15]; at 1.2 µM 27% | [15]; at 3.7 µM 27%
